The text below walks through data of PubChem BioAssay (NCI).

This is part of a sample that, as a whole, favours compounds with a hit. Of some 83,000 tested, about 20% had one in any assay.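 Cells were grown in 96-well plates and exposed to the test compound at a single concentration for 48 hours; results are reported as percent growth, with values below 10 considered active.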 Unmarked numbers belong to inactive results. Active and inactive are the calls of the source.

Holding throughout (assay): NCI-60 one-dose screen, 48 h (100 = growth as untreated, 0 = no growth, -100 = all killed)
Holding throughout (settings): 10 µM

Test [1] relates to NCI-H23 lung.
In test [2] the test system is NCI-H226 lung.
Test [3] has as its system NCI-H322M lung.
The subject of test [4] is HOP-62 NSCLC.
For test [5], the system named is NCI-H460 lung.
Test [6] has as its system HOP-92 NSCLC.
In test [7] the test system is NCI-H522 lung.
Test [8] relates to A549/ATCC NSCLC.
Test [9] has as its system 786-0 renal.
Test [10] relates to COLO 205 colon.

Turning to `COc1ccc(C=CC(=O)c2ccc(-n3c(C)nc4c(cnn4-c4ccccc4)c3=O)cc2)cc1`, the growth in [1] was 72.4%; in test [2] it was 70.6%; in test [3], 107%; in test [4] it was 80.5%; in [5], 97.8%; in [6], 97.3%. The growth in test [7] was 57.4%; in [8], 90.8%; in test [9], 84.6%; in test [10], 116%.
As to `CCCCOc1ccc(Nc2nc3ccccc3nc2Nc2ccc(OCCCC)cc2)cc1`, the growth is 82.6% in test [1]; 96.6% in [2]; 106% in [3]; 98.9% in test [4]; 60.1% in test [5]; 97.4% in test [6]. The growth is 88.5% in test [7], 89.4% in test [8], 72.1% in test [9] and 116% in [10].
Regarding `Cc1ccc2nc3c(nc2c1)c1cc(I)ccc1n3CCN(C)C`, the growth in test [1] was 17.8%; in test [2], 39.9%; in test [3] it was 20%; in [4], 31.3%; in test [5] it was -2.92% (active); in test [6], 37.2%. Further, the growth was 31.4% in test [7], 13.5% in test [8], 23.6% in test [9] and -55.8% (active) in [10].
As for `O=c1[nH]c2ccccc2cc1CSc1ccc(Nc2nccc(-c3ccc(C(F)(F)F)cc3)n2)cc1`, the growth was 35.3% in test [1]; -27.2% (active) in [2]; 23.8% in [3]; -14% (active) in [4]; 2.12% (active) in test [5]; -1.46% (active) in test [6]. Also, the growth in [7] was 28.3%; in test [8], -16.8% (active); in test [9] it was -49.7% (active); in [10], 18%.
In the case of `N#Cc1c(NC(=O)c2ccc(C(F)(F)F)cc2C(F)(F)F)sc2c1CCC(=O)C2`, the growth in test [1] was -50% (active); in test [2], -7.56% (active); in test [3], 12.4%; in test [4], 7.49% (active); in test [5], 12%; in test [6], -61.5% (active). The growth in [7] is -72.5% (active); in test [8] it was 9.8% (active); in test [9], 4.38% (active); in test [10], -73.3% (active).
As for `COc1ccc(CCN2C(=O)/C(=C/c3csc(C#N)n3)SC2=S)cc1`, the growth in test [1] was 24.3%; in test [2], 98.5%; in test [3] it was 86.4%; in [4], 83.5%; in test [5], 68.2%; in test [6] it was -5.5% (active). In addition, the growth was -69.8% (active) in [7], 89% in test [8], -55.2% (active) in test [9] and -75% (active) in [10].
For the molecule `COc1ccccc1C(=O)NNC(=O)CSc1nc2c(c(=O)[nH]1)CCCC2`, the growth in test [1] is 91.4%; in [2] it was 83.6%; in test [3] it was 103%; in test [4] it was 93.5%; in test [5], 111%; in test [6], 86.2%. In addition, the growth is 104% in [7], 106% in [8], 115% in test [9] and 113% in [10].
For the molecule `COc1ccc(NC(=O)Nc2ccc(OCC(=O)N=Nc3c(O)[nH]c4ccc([N+](=O)[O-])cc34)cc2)cc1`, the growth in test [1] is 59.5%; in [2], 62.7%; in [3], 91.2%; in [4], 40.7%; in [5], 74%; in [6], 53.5%. Besides, the growth in test [7] was 0.434% (active); in test [8] it was 99%; in test [9], 73.1%; in test [10], 112%.
Regarding `COc1cc(-c2nc3cc(Cl)c(Cl)cc3[nH]2)ccc1OCc1nnc(-c2ccc(Br)cc2)o1`, the growth in test [1] was 24%; in [2], -46.8% (active); in test [3], 38.8%; in test [4] it was -28.1% (active); in test [5] it was 22.9%; in [6], -39.6% (active). For the same molecule, the growth was 8.01% (active) in [7], 19.5% in test [8], -31% (active) in test [9] and 51.4% in [10].
With `Cc1ccn2c(C(=O)c3ccc(Br)cc3)cc(-c3cc(-c4ccc(N(C)C)cc4)c(C#N)c(N)n3)c2c1`, the growth in [1] was 27.6%; in test [2] it was 60.5%; in [3], 41%; in test [4] it was 78.8%; in test [5] it was 54.4%; in test [6] it was 31.2%. Also, the growth was 45.3% in test [7], 70.2% in test [8], 40.9% in test [9] and 47.5% in [10].
In the case of `O=C(CSc1nnc(-c2c[nH]c3ccccc23)n1-c1ccccc1)Nc1ccc(C(=O)/C=C/c2ccc(Br)cc2)cc1`, the growth in test [1] is 81.3%; in test [2], 72.5%; in test [3], 92.1%; in [4], 89.4%; in test [5], 104%; in test [6], 89.4%. Besides, the growth in test [7] was 76.3%; in test [8], 89.6%; in [9] it was 94.8%; in test [10], 108%.
Take `CN1CCN(c2ccc(Nc3nc(NCCCNC(=O)c4ccc(Cl)cc4)c4sccc4n3)cc2)CC1`: the growth in test [1] was 81.9%; in [2], 79.3%; in test [3], 91.3%; in test [4], 91.9%; in test [5] it was 88.9%; in [6], 34.1%. The growth is 103% in test [7], 87.8% in [8], -4.27% (active) in test [9] and 92.5% in test [10].
With `Cn1c(O)c(N=Nc2nc(-c3cc4ccccc4oc3=O)cs2)c2cc(Br)ccc21`, the growth in [1] is 51.2%; in test [2] it was 52%; in test [3], 84.4%; in test [4], 12.1%; in [5] it was 92%; in [6] it was -14.7% (active). The growth in test [7] was 57.9%; in test [8], 97.8%; in test [9], -12% (active); in test [10], 136%.
